A number with no mark means an inactive call. Results filed as inconclusive are left out. Activity calls are given as the source filed them. Unless noted, calls come from the whole dose curve; as a rule, active = well fitted curve in either direction with a large enough effect (not every such curve was filed as active); inconclusive = small, poorly fitted or top-dose-only effect, or another doubt; inactive = flat fitted curve, though single readings scatter. Where only a bound is given, the exact number is not on record here.

The target in assay [1] is Lysosomal acid glucosylceramidase (Homo sapiens) (UniProt P04062). Kind of assay: Glucocerebrosidase-p2 (AID 348; in the data active = potency below about 10 µM; note: potency is the fitted concentration of half-maximal effect). The settings on record: purified GBA, blue fluorogenic substrate, 40 min. Summed up:
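Compounds titrated from 0.6 nM upwards against 0.2 nM enzyme in pH 5.9 citric acid/KH2PO4, taurocholate, tween-20; blue fluorogenic substrate 80 uM, 40 min room temperature, stopped and read Ex 365/Em 440 for AC50.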

Assay [2] is described as follows: AP1 Signaling Pathway (AID 357). Note: % is set by controls: 0 for no effect and ±100 for the full control effect. The settings on record: ME-180 AP-1-bla reporter, EGF-induced, beta-lactamase ratio, 5 h; at 7.69 µM (top of the series) unless noted. The gist of the method: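 AP-1-bla ME-180 cells with beta-lactamase reporter under AP-1 response element, stimulated with EC50 EGF; compounds titrated, 5 hours at 37 degrees Celsius. CCF4 read at 460/530 nm ratio; positive and negative modulators judged by AC50.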

For assay [3], the target named is Cytochrome P450 1A2 (Homo sapiens) (UniProt P05177). Kind of assay: p450-cyp1a2 (AID 410; calls by dose curve; note: potency is the fitted concentration of half-maximal effect). The settings on record: recombinant CYP1A2, luciferin-ME demethylation, luminescence; series mostly up to 11.4 µM. The gist of the method:
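Luminescent readout of luciferin formed from Luciferin-ME by human CYP1A2; data normalized against complete inhibition by 57 uM furafylline. Enzyme 20nM, substrate 100uM at Km, 100mM KPO4 buffer, 60 min reaction at room temperature.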

Assay [4] in a line: NFAT Signaling Pathway (AID 444).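 Note: carbachol stimulus at about its EC50 of 1 µM final; % is set by controls: 0 for no effect and ±100 for the full control effect.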 The settings on record: Jurkat NFAT-bla M1, carbachol, beta-lactamase ratio, 5 h; at 7.69 µM (top of the series) unless noted. The gist of the method: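 Jurkat cells carrying an NFAT-driven β-lactamase reporter and co-transfected muscarinic M1 receptor were treated with compound plus carbachol (1 uM final, an EC50 level) for 5 h at 37 °C. CCF4 loading followed for 1 h at RT; 460/530 nm ratio gave %activity.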

Assay [5] can be described thus: Stat Signaling Pathway (AID 446).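 Note: ME-180 cervical cancer cells given 40 pM IL-6 alongside compound; SIE-controlled beta-lactamase reporter measured as 460/530 nm FRET emission ratio; % is set by controls: 0 for no effect and ±100 for the full control effect.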 The settings on record: ME-180 SIE beta-lactamase reporter, IL-6 stimulated, 5 h; at 7.69 µM (top of the series) unless noted. The gist of the method: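 Reporter line: ME-180 cervical carcinoma, SIE-beta-lactamase. Treatment: compound with 40 pM IL-6, 5 hrs, 37 C, in low-serum OPTI-MEM with 10 mM HEPES pH 7.3. Detection: 460/530 nm fluorescence.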

Assay [6] concerns the target Glucocorticoid receptor (Homo sapiens) (UniProt P04150). Kind of assay: GR-GFP Redistribution (AID 450;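 active = compounds whose dose series gives a full or clear partial fitted curve of increased nuclear translocation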; note: potency is the fitted concentration of half-maximal effect). The settings on record: U2OS GR-GFP nuclear translocation, laser cytometry, 2 h.
Assay [7] shares this target. Put plainly: GR-EFC Redistribution (AID 451; calls by dose curve; note: potency is the fitted concentration of half-maximal effect). The settings on record: CHO-K1 GR-EFC translocation, beta-gal luminescence, 2 h. Summed up:
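CHO-K1 cells stably expressing nuclear-localized β-gal enzyme acceptor and GR fused C-terminally to the enzyme donor fragment; ligand-driven nuclear translocation restores β-gal by complementation. Compounds titrated up to 46 uM final, 2 h at 37 °C; luminescence read.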

Assay [8] concerns the target Mitogen-activated protein kinase 10 (Mus musculus) (UniProt Q61831). Kind of assay: JNK3 AlphaScreen Assay (AID 530).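 Note: kinase came from lysate of stimulated human HepG2 cells; signal reports phosphorylation of biotinylated GST-cJun 1-79 at Ser73 with 10 µM ATP; % is set by controls: 0 for no effect and ±100 for the full control effect.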 The settings on record: JNK3 lysate, c-Jun phosphorylation; series mostly up to 11.4 µM. The gist of the method:
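Inhibitors reduce antibody binding to phosphorylated biotin-cJun, lowering AlphaScreen luminescence. Lysates from HepG2 cells pre-activated by IL-1beta plus TNF-alpha supplied JNK3; compounds were titrated.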

Assay [9] deals with 3',5'-cyclic-AMP phosphodiesterase 4B (Homo sapiens) (UniProt Q07343). Put plainly: qHTS Assay for Inhibitors of PDE-IV (AID 607; active = well fitted activation curve with a large enough effect in the main read-out, with a control signal flat, not every such curve was filed as active; note: % of control where 0% means no effect). The settings on record: HEK293 ACTOne CNG channel cells, membrane potential fluorescence; series mostly up to 22.9 µM. Summed up: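 Cell-based read-out of cAMP via a modified cyclic nucleotide-gated channel and membrane potential dye (535/590 nm) in HEK293 cells expressing PDE4 endogenously. Compounds tested up to 22.9 uM final; 100 uM RO 20-1724 reference.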
For orientation: qHTS replaces the single test concentration by a dilution series.

Assay [10] concerns the target Cytochrome P450 2C9 (Homo sapiens) (UniProt P11712). Kind of assay: qHTS Assay for Inhibitors and Substrates of Cytochrome P450 2C9 (AID 883; active = well fitted curve in the direction sought with a large enough effect; an effect the other way counts as inactive or inconclusive; note: nearly all actives have a fitted effect of over 60% in size; note: potency is the fitted concentration of half-maximal effect). The settings on record: recombinant CYP2C9, luciferin-H luminescence, 60 min; series mostly up to 11.4 µM. The gist of the method: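 A luminogenic readout tracked human CYP2C9 (10nM) converting deoxyluciferin (100uM, at KM) in 25mM KPO4 during 60 min at 37C with regenerated NADPH. Values normalized to 57uM sulphaphenazole as complete inhibition.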

In assay [11] the target is Cytochrome P450 3A4 (Homo sapiens) (UniProt P08684). Kind of assay: qHTS Assay for Inhibitors and Substrates of Cytochrome P450 3A4 (AID 884; active = well fitted curve in the direction sought with a large enough effect; an effect the other way counts as inactive or inconclusive; note: potency is the fitted concentration of half-maximal effect; nearly all actives have a fitted effect of over 50% in size). The settings on record: recombinant CYP3A4, Luciferin-PPXE luminescence; series mostly up to 57.1 µM. Summed up:
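20 nM human CYP3A4 with 25 uM Luciferin-PPXE (at KM) in 200 mM KPO4, preincubated 10 min with compound; NADPH regeneration started a 60 min RT reaction. Luciferin detected by luminescence, normalized to 57 uM ketoconazole as full inhibition.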

The target is the same in assay [12]. Kind of assay: qHTS Assay for Activators of Cytochrome P450 3A4 (AID 885; active = well fitted curve in the direction sought with a large enough effect; an effect the other way counts as inactive or inconclusive; note: nearly all actives have a fitted effect of over 65% in size). The settings on record: recombinant CYP3A4, Luciferin-PPXE luminescence, 60 min; series mostly up to 11.4 µM. The gist of the method: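 Signal was normalized against complete inhibition by 57 uM ketoconazole. The reaction used 20nM CYP3A4 with 25uM Luciferin-PPXE, 10-min compound preincubation and a 60-min NADPH-supported step at RT.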

In assay [13] the target is Cytochrome P450 2D6 (Homo sapiens) (UniProt P10635). Kind of assay: qHTS Assay for Inhibitors and Substrates of Cytochrome P450 2D6 (AID 891; active = well fitted curve in the direction sought with a large enough effect; an effect the other way counts as inactive or inconclusive;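 note: luciferin methyl ether substrate demethylated by CYP2D6 with NADPH regeneration; % is set by controls: 0 for no effect and ±100 for the full control effect; nearly all actives have a fitted effect of over 60% in size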). The settings on record: recombinant CYP2D6, luciferin-ME EGE luminescence; series mostly up to 11.4 µM. Summed up: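 Human CYP2D6 (5 nM) with 30 uM Luciferin-ME EGE (at Km) in 100 mM KPO4, compound preincubated 10 min, then NADPH regeneration system for 60 min at room temperature. Luciferin read by luminescence; normalized to 1.43 uM quinidine.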
Chain of Cytochrome P450 2D6 (Homo sapiens) (P10635 whole entry, looked up): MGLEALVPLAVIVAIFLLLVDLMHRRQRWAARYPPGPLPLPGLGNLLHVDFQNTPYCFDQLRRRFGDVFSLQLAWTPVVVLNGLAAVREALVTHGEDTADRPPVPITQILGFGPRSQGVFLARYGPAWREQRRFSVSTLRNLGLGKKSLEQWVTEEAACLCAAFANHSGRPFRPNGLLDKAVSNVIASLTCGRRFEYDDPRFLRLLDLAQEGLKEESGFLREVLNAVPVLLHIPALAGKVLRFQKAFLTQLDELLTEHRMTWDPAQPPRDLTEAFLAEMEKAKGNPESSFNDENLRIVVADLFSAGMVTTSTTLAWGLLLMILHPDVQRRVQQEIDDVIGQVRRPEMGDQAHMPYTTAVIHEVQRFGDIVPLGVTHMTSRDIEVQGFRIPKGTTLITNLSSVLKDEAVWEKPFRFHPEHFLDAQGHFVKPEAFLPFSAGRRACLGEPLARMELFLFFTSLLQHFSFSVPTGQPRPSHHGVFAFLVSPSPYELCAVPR

Chain of 3',5'-cyclic-AMP phosphodiesterase 4B (Homo sapiens) (Q07343 whole entry, looked up): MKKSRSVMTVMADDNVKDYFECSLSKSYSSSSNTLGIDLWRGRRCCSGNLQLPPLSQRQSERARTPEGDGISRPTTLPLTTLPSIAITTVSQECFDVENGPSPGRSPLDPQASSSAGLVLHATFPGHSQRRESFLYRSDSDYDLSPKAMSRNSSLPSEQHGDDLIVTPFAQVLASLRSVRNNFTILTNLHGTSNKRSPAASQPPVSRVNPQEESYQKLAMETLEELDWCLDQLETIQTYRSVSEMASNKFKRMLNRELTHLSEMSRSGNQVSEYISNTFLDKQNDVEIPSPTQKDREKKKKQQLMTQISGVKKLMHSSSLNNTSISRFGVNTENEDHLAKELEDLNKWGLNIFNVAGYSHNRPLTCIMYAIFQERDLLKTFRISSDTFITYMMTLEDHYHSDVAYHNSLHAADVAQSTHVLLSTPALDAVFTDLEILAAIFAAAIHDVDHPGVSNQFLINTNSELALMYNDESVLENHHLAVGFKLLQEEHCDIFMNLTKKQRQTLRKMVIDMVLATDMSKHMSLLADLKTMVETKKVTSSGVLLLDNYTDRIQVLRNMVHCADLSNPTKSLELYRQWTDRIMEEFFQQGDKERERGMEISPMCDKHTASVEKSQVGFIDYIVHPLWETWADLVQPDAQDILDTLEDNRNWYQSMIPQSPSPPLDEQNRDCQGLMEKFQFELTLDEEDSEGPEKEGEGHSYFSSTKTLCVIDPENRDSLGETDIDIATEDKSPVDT
Chain of Lysosomal acid glucosylceramidase (Homo sapiens) (P04062 whole entry, looked up): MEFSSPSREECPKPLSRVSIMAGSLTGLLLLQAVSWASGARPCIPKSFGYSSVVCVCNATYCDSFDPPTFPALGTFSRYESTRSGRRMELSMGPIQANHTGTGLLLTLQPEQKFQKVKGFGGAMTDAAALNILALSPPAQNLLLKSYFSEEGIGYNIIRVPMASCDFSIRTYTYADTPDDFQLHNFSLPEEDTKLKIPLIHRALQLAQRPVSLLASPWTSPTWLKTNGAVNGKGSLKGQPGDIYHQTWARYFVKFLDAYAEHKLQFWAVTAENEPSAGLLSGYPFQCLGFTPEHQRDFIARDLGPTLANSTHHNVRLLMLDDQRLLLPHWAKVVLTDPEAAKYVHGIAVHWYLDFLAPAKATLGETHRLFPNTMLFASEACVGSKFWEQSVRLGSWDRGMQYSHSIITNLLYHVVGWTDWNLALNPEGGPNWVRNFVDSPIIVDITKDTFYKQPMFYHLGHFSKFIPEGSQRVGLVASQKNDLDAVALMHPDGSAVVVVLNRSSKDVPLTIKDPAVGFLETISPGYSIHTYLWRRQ
Chain of Glucocorticoid receptor (Homo sapiens) (P04150 whole entry, looked up): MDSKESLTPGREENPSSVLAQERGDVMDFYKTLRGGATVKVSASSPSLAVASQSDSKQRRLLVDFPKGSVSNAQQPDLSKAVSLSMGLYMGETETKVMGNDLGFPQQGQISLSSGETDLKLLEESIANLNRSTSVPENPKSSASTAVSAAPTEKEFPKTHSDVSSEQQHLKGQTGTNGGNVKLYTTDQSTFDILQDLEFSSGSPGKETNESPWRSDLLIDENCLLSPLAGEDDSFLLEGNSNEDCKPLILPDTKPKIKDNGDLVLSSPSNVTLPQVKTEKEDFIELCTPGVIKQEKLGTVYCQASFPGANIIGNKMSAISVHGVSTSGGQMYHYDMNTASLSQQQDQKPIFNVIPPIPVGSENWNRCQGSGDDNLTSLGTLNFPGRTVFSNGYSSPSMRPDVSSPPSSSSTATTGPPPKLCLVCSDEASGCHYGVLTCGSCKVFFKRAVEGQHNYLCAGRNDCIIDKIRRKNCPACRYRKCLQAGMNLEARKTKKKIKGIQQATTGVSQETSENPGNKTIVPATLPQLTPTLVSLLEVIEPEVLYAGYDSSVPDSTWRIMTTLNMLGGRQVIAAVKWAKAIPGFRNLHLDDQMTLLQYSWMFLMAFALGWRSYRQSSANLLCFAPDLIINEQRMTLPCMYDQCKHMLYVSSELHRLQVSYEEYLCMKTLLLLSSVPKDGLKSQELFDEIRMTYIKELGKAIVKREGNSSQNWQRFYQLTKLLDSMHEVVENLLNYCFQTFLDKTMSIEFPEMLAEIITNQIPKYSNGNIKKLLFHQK
Chain of Cytochrome P450 1A2 (Homo sapiens) (P05177 whole entry, looked up): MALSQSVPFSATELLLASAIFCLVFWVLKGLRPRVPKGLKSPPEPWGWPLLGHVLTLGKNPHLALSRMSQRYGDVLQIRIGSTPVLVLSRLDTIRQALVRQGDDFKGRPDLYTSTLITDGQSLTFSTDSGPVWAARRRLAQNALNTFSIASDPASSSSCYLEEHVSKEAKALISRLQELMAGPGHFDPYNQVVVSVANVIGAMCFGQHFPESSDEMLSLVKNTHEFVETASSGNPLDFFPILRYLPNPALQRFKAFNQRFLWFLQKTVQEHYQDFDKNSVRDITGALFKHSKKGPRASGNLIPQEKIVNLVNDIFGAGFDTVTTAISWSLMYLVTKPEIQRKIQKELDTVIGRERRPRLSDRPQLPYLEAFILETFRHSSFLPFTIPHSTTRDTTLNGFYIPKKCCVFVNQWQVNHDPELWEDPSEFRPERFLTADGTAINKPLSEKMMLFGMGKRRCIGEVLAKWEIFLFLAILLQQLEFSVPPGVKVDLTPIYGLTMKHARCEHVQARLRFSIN
Chain of Cytochrome P450 3A4 (Homo sapiens) (P08684 whole entry, looked up): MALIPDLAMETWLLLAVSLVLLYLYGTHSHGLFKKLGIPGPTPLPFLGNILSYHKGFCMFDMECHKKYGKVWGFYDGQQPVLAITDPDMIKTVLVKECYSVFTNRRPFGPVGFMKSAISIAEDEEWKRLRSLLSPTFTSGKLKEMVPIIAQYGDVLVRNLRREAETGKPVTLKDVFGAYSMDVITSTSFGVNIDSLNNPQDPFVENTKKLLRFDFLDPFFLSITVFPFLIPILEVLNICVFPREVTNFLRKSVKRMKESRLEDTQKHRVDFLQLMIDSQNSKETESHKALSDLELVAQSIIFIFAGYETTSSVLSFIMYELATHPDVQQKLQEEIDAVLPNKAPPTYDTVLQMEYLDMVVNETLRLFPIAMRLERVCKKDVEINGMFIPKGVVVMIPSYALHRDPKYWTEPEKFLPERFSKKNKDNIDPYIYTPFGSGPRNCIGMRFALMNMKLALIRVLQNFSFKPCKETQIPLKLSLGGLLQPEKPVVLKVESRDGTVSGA
Chain of Cytochrome P450 2C9 (Homo sapiens) (P11712 whole entry, looked up): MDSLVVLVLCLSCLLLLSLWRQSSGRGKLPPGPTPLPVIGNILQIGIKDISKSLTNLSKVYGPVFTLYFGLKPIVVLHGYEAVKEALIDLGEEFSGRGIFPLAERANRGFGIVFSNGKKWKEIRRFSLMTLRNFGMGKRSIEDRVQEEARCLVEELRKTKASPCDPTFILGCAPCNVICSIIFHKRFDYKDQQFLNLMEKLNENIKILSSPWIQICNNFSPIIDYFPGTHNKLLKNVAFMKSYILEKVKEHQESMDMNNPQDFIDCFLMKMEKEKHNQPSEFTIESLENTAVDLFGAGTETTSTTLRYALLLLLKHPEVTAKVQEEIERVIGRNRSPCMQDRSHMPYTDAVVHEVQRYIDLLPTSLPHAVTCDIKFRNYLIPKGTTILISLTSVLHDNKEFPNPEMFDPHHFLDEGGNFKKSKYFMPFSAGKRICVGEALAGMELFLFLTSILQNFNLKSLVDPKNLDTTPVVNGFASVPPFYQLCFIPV

In the case of `O=C(N/N=C\c1ccc2c(c1)CCC2)c1ccccc1O`, the Potency is greater than 11.4 µM in [1], 2 µM (active) in assay [3], greater than 46 µM in assay [6] and greater than 9.22 µM in assay [7]. Moreover, the figures for the activity change, negative = inhibition in [2] and in assay [4] were -5.97% and 20.6%, respectively. Further, the activity, negative = inhibition in [5] was -2.26%. The Potency result in assay [8], in assay [9] and in assay [10] was “inactive” each time.

On to `N[C@@H](CSCc1ccccc1)C(=O)O`, for which the Potency in assay [1] is greater than 11.4 µM; in [6] it was greater than 46 µM; in assay [7], greater than 9.22 µM. In addition, the figures for the activity change, negative = inhibition in assay [2] and in assay [4] were 14.5% and 3.49%, respectively. The Potency entry in [3], in [8] and in [9] was “inactive” in each case. Moreover, in assay [5], the activity, negative = inhibition was -2.8%.

For `CN(C)CCCn1c2ccccc2c2cnccc21`, the Potency in assay [1] was greater than 11.4 µM; in assay [6] it was greater than 46 µM; in assay [7] it was greater than 9.22 µM. Also, the activity change, negative = inhibition was 1.6% in assay [2], -20% [at 2.29 µM] in assay [3] and 2.32% in [4]. For the same molecule, the activity, negative = inhibition in assay [5] is 13.9%. Also, the Potency result in assay [8] and in [9] was “inactive” in each case.

Regarding `Cn1c(=O)c2[nH]c(SCc3ccccn3)nc2n(C)c1=S`, the Potency was greater than 11.4 µM in assay [1]; 0.0126 µM (active) in assay [3]; greater than 46 µM in assay [6]; greater than 9.22 µM in [7]; 3.16 µM (active) in assay [10]; 3.98 µM (active) in assay [11]. The activity change, negative = inhibition in [2] was -5.29%; in assay [4], 13%. Moreover, the activity, negative = inhibition in [5] was -3.9%. Besides, the Potency entry in [8], in [9], in [12] and in assay [13] was “inactive” throughout.

Consider `NC(N)=NC[C@@H]1CCCCCCN1`, for which the Potency in assay [1] was greater than 11.4 µM; in assay [6] it was greater than 46 µM; in assay [7] it was greater than 9.22 µM. Further, the activity change, negative = inhibition is 2% in assay [2] and 4.87% in [4]. The Potency result in assay [3], in assay [8] and in assay [9] was “inactive” throughout. In addition, the activity, negative = inhibition in [5] was -5.43%.

As for `CC(C)c1ccc(/C=C2\C=C(c3ccc4ccccc4c3)OC2=O)cc1`, the Potency in [1] is greater than 11.4 µM; in assay [6] it was greater than 46 µM; in [7], greater than 9.22 µM. Besides, the activity change, negative = inhibition in [2] is -7.05%; in assay [3] it was -24.7% [at 2.29 µM]; in assay [4] it was -17%. Further, the activity, negative = inhibition in [5] was 4.97%. For the same molecule, the Potency entry in assay [8] and in [9] was “inactive” each time.

As for `O=[N+]([O-])c1ccc(NN=C2c3ccccc3Cc3ccccc32)c([N+](=O)[O-])c1`, the Potency in assay [1] is greater than 11.4 µM; in assay [3], 0.794 µM (active); in [6], greater than 46 µM; in [7], greater than 9.22 µM. The activity change, negative = inhibition is 26.1% in [2] and -1.66% in assay [4]. In addition, in [5], the activity, negative = inhibition is 19.7%. Also, the Potency entry in [8] and in [9] was “inactive” in each case.

The record behind these values is PubChem BioAssay (NCATS).
